# The supplement of paper PMC8728848
# The entries come from a sample that favours the strongest signals as a whole.
# B1: rPitB (Streptococcus pneumoniae), A0A0I7U739 (protein)
# chain: MSEIEIINAKKIYHDVPVIENLNITIPKGSLFTLLGASGCGKTTLLRMIAGFNSIKDGEFYFDDTKINNMEPSKRNIGLVFQNYAIFPHLTVRDNVAFGLMQKKVPKEELIQQTNKYLELMQIAQYAD
# Experiments:
# Experiment in all cases: glycan array binding signal (z-score within array); higher = stronger binding
# Details in all cases: glycan notation: IUPAC condensed, linker removed
# [1] = target: Fuc(a1-2)Gal(b1-3)GalNAc(a1-3)[Fuc(a1-2)]Gal(b1-4)GlcNAc
# In short: (§1)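 Negative Z-scores can be read as non-binding. The Z-score is calculated within each array and then averaged across arrays of one protein sequence at different concentrations or buffers and across linkers. Arrays, 3228 in all, were curated from the Consortium for Functional Glycomics database and kept only where the protein sequence was available.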
# [2] = target: Fuc(a1-2)Gal(b1-3)GalNAc(b1-4)[Neu5Ac(a2-3)]Gal(b1-4)Glc
# In short: as §1
# [3] = target: Fuc(a1-2)Gal(b1-3)GlcNAc(b1-3)[Gal(b1-4)GlcNAc(b1-6)]Gal(b1-4)Glc
# In short: as §1
# [4] = target: Fuc(a1-2)Gal(b1-3)[Fuc(a1-4)]GlcNAc(b1-3)[Fuc(a1-3)[Gal(b1-4)]GlcNAc(b1-6)]Gal(b1-4)Glc
# In short: as §1
# [5] = target: Fuc(a1-2)Gal(b1-4)GlcNAc(b1-2)[Fuc(a1-2)Gal(b1-4)GlcNAc(b1-4)]Man(a1-3)[Fuc(a1-2)Gal(b1-4)GlcNAc(b1-2)Man(a1-6)]Man(b1-4)GlcNAc(b1-4)GlcNAc
# In short: as §1
# [6] = target: Fuc(a1-2)[Gal(a1-3)]Gal(b1-3)GlcNAc
# In short: as §1
# [7] = target: Fuc(a1-2)[Gal(a1-3)]Gal(b1-4)Glc
# In short: as §1
# [8] = target: Fuc(a1-2)[Gal(a1-4)]Gal(b1-4)GlcNAc
# In short: as §1
# [9] = target: Fuc(a1-2)[GalNAc(a1-3)]Gal(b1-4)Glc
# In short: as §1
# [10] = target: Fuc(a1-2)[GalNAc(a1-3)]Gal(b1-4)GlcNAc
# In short: as §1
# [11] = target: Fuc(a1-2)[GalNAc(a1-3)]Gal(b1-4)GlcNAc(b1-2)Man(a1-3)[Fuc(a1-2)[GalNAc(a1-3)]Gal(b1-4)GlcNAc(b1-2)Man(a1-6)]Man(b1-4)GlcNAc(b1-4)GlcNAc
# In short: as §1
# [12] = target: Fuc(a1-3)[Gal(b1-4)]GlcNAc(b1-4)Gal(b1-4)[Fuc(a1-3)]GlcNAc(b1-4)Gal(b1-4)[Fuc(a1-3)]GlcNAc
# In short: as §1
# [13] = target: Fuc(a1-4)GlcNAc
# In short: as §1
# [14] = target: Gal(a1-3)Gal(b1-4)Glc
# In short: as §1
# [15] = target: Gal(a1-4)Gal(b1-4)GlcNAc(b1-2)Man(a1-3)[Gal(a1-4)Gal(b1-4)GlcNAc(b1-2)Man(a1-6)]Man(b1-4)GlcNAc(b1-4)GlcNAc
# In short: as §1
# [16] = target: Gal(b1-3)GlcNAc
# In short: as §1
# [17] = target: Gal(b1-3)GlcNAc(b1-2)Man(a1-3)[Gal(b1-3)GlcNAc(b1-2)Man(a1-6)]Man(b1-4)GlcNAc(b1-4)GlcNAc
# In short: as §1
# [18] = target: Gal(b1-3)GlcNAc(b1-2)Man(a1-3)[Gal(b1-3)GlcNAc(b1-2)Man(a1-6)]Man(b1-4)GlcNAc(b1-4)[Fuc(a1-6)]GlcNAc
# In short: as §1
# [19] = target: Gal(b1-3)[Fuc(a1-4)]GlcNAc(b1-2)Man(a1-3)[Gal(b1-3)[Fuc(a1-4)]GlcNAc(b1-2)Man(a1-6)]Man(b1-4)GlcNAc(b1-4)GlcNAc
# In short: as §1
# [20] = target: Gal(b1-3)[Fuc(a1-4)]GlcNAc(b1-2)Man(a1-3)[Gal(b1-3)[Fuc(a1-4)]GlcNAc(b1-2)Man(a1-6)]Man(b1-4)GlcNAc(b1-4)[Fuc(a1-6)]GlcNAc
# In short: as §1
# [21] = target: Gal(b1-3)[Neu5Ac(a2-6)]GalNAc
# In short: as §1
# [22] = target: Gal(b1-3)[Neu5Ac(a2-6)]GlcNAc(b1-6)Gal(b1-4)Glc
# In short: as §1
# [23] = target: Gal(b1-4)GlcNAc(b1-2)Man(a1-3)[Gal(b1-4)GlcNAc(b1-2)Man(a1-6)]Man(b1-4)GlcNAc(b1-4)[Fuc(a1-6)]GlcNAc
# In short: as §1
# [24] = target: Gal(b1-4)GlcNAc(b1-2)Man(a1-3)[GlcNAc(b1-2)Man(a1-6)]Man(b1-4)GlcNAc(b1-4)GlcNAc
# In short: as §1
# [25] = target: Gal(b1-4)GlcNAc(b1-6)Gal(b1-4)GlcNAc
# In short: as §1
# [26] = target: Gal3S(b1-3)[Fuc(a1-4)]GlcNAc
# In short: as §1
# [27] = target: Gal3S(b1-4)Glc6S
# In short: as §1
# [28] = target: Gal3S(b1-4)GlcNAc6S
# In short: as §1
# [29] = target: Gal3S6S(b1-4)GlcNAc6S
# In short: as §1
# [30] = target: Gal6S(b1-3)GlcNAc6S
# In short: as §1
# [31] = target: Gal6S(b1-4)GlcNAc6S
# In short: as §1
# [32] = target: GalNAc(b1-6)GalNAc
# In short: as §1
# [33] = target: Glc(b1-6)Glc
# In short: as §1
# [34] = target: GlcA(b1-3)GlcNAc
# In short: as §1
# [35] = target: GlcNAc(a1-4)Gal(b1-4)GlcNAc(b1-3)Gal(b1-4)[Fuc(a1-3)]GlcNAc(b1-3)Gal(b1-4)[Fuc(a1-3)]GlcNAc
# In short: as §1
# [36] = target: GlcNAc(b1-2)Man(a1-3)[GlcNAc(b1-4)][GlcNAc(b1-2)Man(a1-6)]Man(b1-4)GlcNAc(b1-4)GlcNAc
# In short: as §1
# [37] = target: GlcNAc(b1-2)[GlcNAc(b1-4)]Man(a1-3)[GlcNAc(b1-4)][GlcNAc(b1-2)Man(a1-6)]Man(b1-4)GlcNAc(b1-4)GlcNAc
# In short: as §1
# [38] = target: Neu5Ac(a2-3)Gal(b1-3)GalNAc(b1-3)Gal(a1-4)Gal(b1-4)Glc
# In short: as §1
# [39] = target: Neu5Ac(a2-3)Gal(b1-3)GlcNAc(b1-3)Gal(b1-3)GlcNAc
# In short: as §1
# [40] = target: Neu5Ac(a2-3)Gal(b1-3)[Fuc(a1-4)]GlcNAc(b1-3)Gal(b1-3)[Fuc(a1-4)]GlcNAc
# In short: as §1
# [41] = target: Neu5Ac(a2-3)Gal(b1-4)GlcNAc(b1-3)Gal(b1-3)GlcNAc
# In short: as §1
# [42] = target: Neu5Ac(a2-3)Gal(b1-4)GlcNAc(b1-6)[Neu5Ac(a2-3)Gal(b1-3)]GalNAc
# In short: as §1
# [43] = target: Neu5Ac(a2-3)Gal(b1-4)[Fuc(a1-3)]GlcNAc(b1-3)GalNAc
# In short: as §1
# [44] = target: Neu5Ac(a2-3)Gal(b1-4)[Fuc(a1-3)]GlcNAc(b1-6)[Gal(b1-3)]GalNAc
# In short: as §1
# [45] = target: Neu5Ac(a2-3)[GalNAc(b1-4)]Gal(b1-4)GlcNAc(b1-3)GalNAc
# In short: as §1
# [46] = target: Neu5Ac(a2-6)Gal(b1-4)GlcNAc(b1-2)Man(a1-3)[GlcNAc(b1-2)Man(b1-4)GlcNAc(b1-2)Man(a1-6)]Man(b1-4)GlcNAc(b1-4)GlcNAc
# In short: as §1
# [47] = target: Neu5Ac(a2-6)Gal(b1-4)GlcNAc(b1-2)Man(a1-3)[Man(a1-6)]Man(b1-4)GlcNAc(b1-4)GlcNAc
# In short: as §1
# [48] = target: Neu5Ac(a2-6)Gal(b1-4)GlcNAc(b1-3)Gal(b1-4)GlcNAc(b1-3)Gal(b1-4)GlcNAc
# In short: as §1
# [49] = target: Neu5Ac(a2-6)Gal(b1-4)GlcNAc(b1-3)Gal(b1-4)[Fuc(a1-3)]GlcNAc(b1-3)Gal(b1-4)[Fuc(a1-3)]GlcNAc
# In short: as §1
# [50] = target: Neu5Ac(a2-8)Neu5Ac(a2-3)[Gal(b1-3)GalNAc(b1-4)]Gal(b1-4)Glc
# In short: as §1
binder,measurement,setting,value
B1,glycan array binding signal (z-score),[1],-0.708
same,glycan array binding signal (z-score),[2],-0.128
same,glycan array binding signal (z-score),[3],-0.397
same,glycan array binding signal (z-score),[4],0.227
same,glycan array binding signal (z-score),[5],0.316
same,glycan array binding signal (z-score),[6],-0.113
same,glycan array binding signal (z-score),[7],1.11
same,glycan array binding signal (z-score),[8],-0.108
same,glycan array binding signal (z-score),[9],-0.271
same,glycan array binding signal (z-score),[10],-0.509
same,glycan array binding signal (z-score),[11],0.481
same,glycan array binding signal (z-score),[12],3.03
same,glycan array binding signal (z-score),[13],-0.579
same,glycan array binding signal (z-score),[14],-0.617
same,glycan array binding signal (z-score),[15],1.43
same,glycan array binding signal (z-score),[16],-0.704
same,glycan array binding signal (z-score),[17],0.944
same,glycan array binding signal (z-score),[18],0.638
same,glycan array binding signal (z-score),[19],3.68
same,glycan array binding signal (z-score),[20],2.09
same,glycan array binding signal (z-score),[21],0.092
same,glycan array binding signal (z-score),[22],-0.142
same,glycan array binding signal (z-score),[23],0.8
same,glycan array binding signal (z-score),[24],-0.568
same,glycan array binding signal (z-score),[25],-0.596
same,glycan array binding signal (z-score),[26],-0.575
same,glycan array binding signal (z-score),[27],0.112
same,glycan array binding signal (z-score),[28],0.471
same,glycan array binding signal (z-score),[29],-0.233
same,glycan array binding signal (z-score),[30],0.052
same,glycan array binding signal (z-score),[31],0.24
same,glycan array binding signal (z-score),[32],-0.608
same,glycan array binding signal (z-score),[33],-0.176
same,glycan array binding signal (z-score),[34],5.72
same,glycan array binding signal (z-score),[35],3.89
same,glycan array binding signal (z-score),[36],-0.914
same,glycan array binding signal (z-score),[37],-1.01
same,glycan array binding signal (z-score),[38],-0.604
same,glycan array binding signal (z-score),[39],-0.301
same,glycan array binding signal (z-score),[40],2.33
same,glycan array binding signal (z-score),[41],-0.394
same,glycan array binding signal (z-score),[42],0.027
same,glycan array binding signal (z-score),[43],4.13
same,glycan array binding signal (z-score),[44],2.86
same,glycan array binding signal (z-score),[45],-0.463
same,glycan array binding signal (z-score),[46],-0.255
same,glycan array binding signal (z-score),[47],0.505
same,glycan array binding signal (z-score),[48],0.323
same,glycan array binding signal (z-score),[49],0.032
same,glycan array binding signal (z-score),[50],-0.053
